# From the supplement of paper PMC13380429
# Structures can show the parent of a compound that is named as a salt. Values without a mark were called inactive.
# System: Vero E6 infected with SARS-CoV-2
# Assay: inhibition of SARS-CoV-2 cytopathic effect; higher = more antiviral protection, active = above 15
# Conditions: 833.33 nM; 48 h
row,SMILES,inhibition of SARS-CoV-2 cytopathic effect [%]
1,CC(=O)N(c1onc(C)c1C)S(=O)(=O)c1ccc(N)cc1 [sulfisoxazole-acetyl],-0.91
2,CCN(CC)CCCCN1c2ccccc2Oc2ccc(Cl)cc21,-3.45
3,COC1=C2C[C@@H](C)C[C@H](OC)[C@H](O)[C@@H](C)/C=C(\C)[C@H](OC(N)=O)[C@@H](OC)/C=C\C=C(/C)C(=O)NC(=CC1=O)C2=O [geldanamycin],-3.32
4,CO/N=C(\C(=O)N[C@@H]1C(=O)N2C(C(=O)O)=C(Cn3ccc(=N)n3CCO)CS[C@H]12)c1csc(N)n1 [Cefoselis sulfate],-1.56
5,COc1cc2c(cc1OC)-c1c/c(=N\c3c(C)cc(C)cc3C)n(C)c(=O)n1CC2 [trequinsin],3.41
6,N[C@@H]1CCCN(c2c(/C=C3\SC(=O)NC3=O)cccc2-c2ccccc2)C1,-0.89
7,COc1ccc(N2CCOCC2)c2sc(NC(=O)N3CCC(C)(O)CC3)nc12 [tozadenant],-0.08
8,CC(C)n1nccc1-c1ncccc1COc1cccc(O)c1C=O [voxelotor],0.27
9,CCN(CC)CCOc1ccc(Nc2ncc3cc(-c4c(Cl)cccc4Cl)c(=O)n(C)c3n2)cc1,-9.61
10,O=C(c1ccc(CN2CCOCC2)cc1)N1CCN(C2CC2)CC1 [bavisant],-0.97
11,Cc1cc2nc3c(=O)[nH]c(=O)nc-3n(C[C@H](O)[C@H](O)[C@H](O)COP(=O)(O)O)c2cc1C [riboflavin-5-phosphate-sodium],1.47
12,COc1nc(N)nc2c1ncn2[C@@H]1O[C@H](CO)[C@@H](O)[C@@H]1O [nelarabine],-0.9
13,O=C(c1ccc2nccnc2c1)N1CCCCC1 [ampalex],0.17
14,CCCCNc1ncc2c(-c3ccc(CN4CCN(C)CC4)cc3)cn([C@H]3CC[C@H](O)CC3)c2n1,-9.69
15,CCN(CC)CCNC(=O)c1ccccc1I,-2.04
16,CCCN(CCC)S(=O)(=O)c1ccc(C(=O)O)cc1 [probenecid],-2.63

row,SMILES,inhibition of SARS-CoV-2 cytopathic effect [%]
1,Clc1ccc(C2=CCC[C@H]3CC[C@@H]2N3)cn1,0.15
2,O=C(CCc1ccc(O)cc1)c1c(O)cc(O)cc1O[C@@H]1O[C@H](CO)[C@@H](O)[C@H](O)[C@H]1O [phlorizin],0.18
3,CCCCCCCCCCCCCC(=O)[O-].CCCCCCCCCCCCCC(=O)[O-].N[C@@H]1CCCC[C@H]1N.[Pt+2] [miriplatin],-1
4,O=C(NO)c1cnc(N2CCN(S(=O)(=O)c3ccc4ccccc4c3)CC2)nc1,-16.4
5,CO/N=C(\C(=O)N[C@@H]1C(=O)N2C(C(=O)O)=C(CSc3nc(=O)c(O)nn3C)CS[C@H]12)c1csc(N)n1 [ceftriaxone],0.59
6,C=CC(=O)Nc1cccc(Oc2nc(Nc3ccc(N4CCN(C)CC4)cc3)nc3ccsc23)c1 [olmutinib],-12
7,CN1[C@@H]2CC[C@H]1C[C@@H](OC(=O)c1c[nH]c3ccccc13)C2 [tropisetron],1.27
8,C#C[C@]1(OC(C)=O)CC[C@H]2[C@@H]3CCC4=C[C@@H](OC(C)=O)CC[C@@H]4[C@H]3CC[C@@]21C [ethynodiol-diacetate],-2.62
9,COC(=O)[C@H](NC(=O)c1cc(-c2ccccc2)nc2ccccc12)c1ccccc1,0.39
10,CN(C)[C@@H]1C(O)=C(C(N)=O)C(=O)[C@@]2(O)C(O)=C3C(=O)c4c(O)ccc(Cl)c4[C@@H](O)[C@H]3C[C@@H]12 [demeclocycline],1.19
11,CC1=C(CC(=O)O)c2cc(F)ccc2/C1=C\c1ccc([S+](C)[O-])cc1 (stereo unspecified) [sulindac],-0.62
12,CN1c2c([nH]c(N)nc2=O)NC[C@@H]1CNc1ccc(C(=O)N[C@@H](CCC(=O)O)C(=O)O)cc1 [metafolin],0.81
13,O=C(Oc1cccc2cccnc12)c1ccccc1 [benzoxiquine],-1.05
14,O=C(O)/C=C/CO [trans-4-hydroxycrotonic-acid],5.18
15,CC1(COc2ccc(CC3SC(=O)NC3=O)cc2)CCCCC1 (stereo unspecified) [ciglitazone],3.16
